Holding throughout (conditions): mRNA level, 48 h; actives raise or lower the signal
Read-out in test [1]: Paternally Expressed 10 (PEG10), PEG10 (gene 23089)
Description: LTEA_HepaRG_PEG10: Life Technologies and Expression Analysis (LTEA) Assay for Paternally Expressed 10 (PEG10) using HepaRG (AID 2283520). The method, boiled down:
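Differentiated HepaRG cells exposed 48 h in serum-free induction medium to eight half-log concentrations topping at 100 uM, 0.5% DMSO, in duplicate. PEG10 mRNA quantified by TaqMan qRT-PCR, normalized to ACTB, GAPDH and POLR2A; bidirectional fit versus DMSO.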

Read-out in test [2]: Protein phosphatase 2A (PPP2R4), PTPA (gene 5524)
In words: LTEA_HepaRG_PPP2R4: Life Technologies and Expression Analysis (LTEA) Assay for Protein phosphatase 2A (PPP2R4) using HepaRG (AID 2283522). An outline of the steps:
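Differentiated human HepaRG cells in serum-free induction medium were exposed 48 h to 8 concentrations (top 100 µM, half-log steps, duplicate) in 0.5% DMSO. PPP2R4 mRNA was measured by TaqMan qRT-PCR, normalised to ACTB, GAPDH and POLR2A, and fitted bidirectionally versus DMSO.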

Read-out in test [3]: Phosphatase and tensin (PTEN), PTEN (gene 5728)
Description: LTEA_HepaRG_PTEN: Life Technologies and Expression Analysis (LTEA) Assay for Phosphatase and tensin (PTEN) using HepaRG (AID 2283523). The method, boiled down: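 HepaRG cells, 48 h after plating, exposed in duplicate for 48 h in serum-free induction medium to 8 half-log concentrations up to 100 uM (0.5% DMSO). PTEN mRNA by qRT-PCR, normalized to ACTB, GAPDH, POLR2A; bidirectional fit versus DMSO.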

Read-out in test [4]: solute carrier (SLC22A1), SLC22A1 (gene 6580)
In words: LTEA_HepaRG_SLC22A1: Life Technologies and Expression Analysis (LTEA) Assay for solute carrier (SLC22A1) using HepaRG (AID 2283524). An outline of the steps: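 Differentiated human HepaRG cells in serum-free induction medium, exposed 48 h in duplicate to 8-point half-log series from 100 µM top in 0.5% DMSO. SLC22A1 mRNA by TaqMan qRT-PCR normalized to ACTB, GAPDH, POLR2A; bidirectional fit versus DMSO.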

Read-out in test [5]: Pyruvate Dehydrogenase Kinase 4 (PDK4), PDK4 (gene 5166)
In words: LTEA_HepaRG_PDK4: Life Technologies and Expression Analysis (LTEA) Assay for Pyruvate Dehydrogenase Kinase 4 (PDK4) using HepaRG (AID 2283525). An outline of the steps:
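HepaRG cells plated 48 h, then switched to serum-free induction medium and exposed in duplicate for 48 h to 8 half-log concentrations from 100 uM in 0.5% DMSO. PDK4 mRNA measured by qRT-PCR, normalized to ACTB, GAPDH and POLR2A; bidirectional fit versus DMSO.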

Read-out in test [6]: NAD(P)H dehydrogenase [quinone] 1 (NQO1), NQO1 (gene 1728)
In words: LTEA_HepaRG_NQO1: Life Technologies and Expression Analysis (LTEA) Assay for NAD(P)H dehydrogenase [quinone] 1 (NQO1) using HepaRG (AID 2283526). The method, boiled down:
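Differentiated human HepaRG cells in serum-free induction medium, dosed in duplicate for 48 h at 8 half-log concentrations up to 100 uM in 0.5% DMSO. NQO1 mRNA by qRT-PCR normalized to ACTB, GAPDH, POLR2A; bidirectional fit versus DMSO baseline.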

Read-out in test [7]: Nuclear factor erythroid 2-related factor 2 (Homo sapiens) (UniProt Q16236)
Description: LTEA_HepaRG_NFE2L2: Life Technologies and Expression Analysis (LTEA) Assay for Nuclear factor erythroid 2-related factor 2 (NFE2L2) Transcription Factor using HepaRG (AID 2283527).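 Further: TaqMan qRT-PCR transcript level normalised to ACTB GAPDH and POLR2A housekeeping genes.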 An outline of the steps:
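Differentiated human HepaRG cells, serum-free induction medium, exposed 48 h in duplicate to eight half-log concentrations up to 100 uM in 0.5% DMSO. NFE2L2 mRNA by Fluidigm TaqMan qRT-PCR, normalised to ACTB, GAPDH, POLR2A; bidirectional change versus DMSO.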

Read-out in test [8]: succinate dehydrogenase complex iron sulfur subunit B (SDHB), SDHB (gene 6390)
Description: LTEA_HepaRG_SDHB: Life Technologies and Expression Analysis (LTEA) Assay for succinate dehydrogenase complex iron sulfur subunit B (SDHB) using HepaRG (AID 2283528). The method, boiled down:
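A human HepaRG culture in serum-free induction medium received test chemicals for 48 h over an eight-point range capped at 100 uM. SDHB expression change was quantified by qRT-PCR.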

Read-out in test [9]: Signal transducer and activator of transcription 3 (Homo sapiens) (UniProt P40763)
Description: LTEA_HepaRG_STAT3: Life Technologies and Expression Analysis (LTEA) Assay for Signal transducer and activator of transcription (STAT3) using HepaRG (AID 2283529). An outline of the steps: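 Differentiated HepaRG cells, serum-free induction medium, dosed 48 h in duplicate, 8 half-log concentrations from 100 uM in 0.5% DMSO. STAT3 mRNA by qRT-PCR, normalised to ACTB, GAPDH, POLR2A; bidirectional fit versus DMSO.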

Read-out in test [10]: solute carrier (SLCO1B1), SLCO1B1 (gene 10599)
Description: LTEA_HepaRG_SLCO1B1: Life Technologies and Expression Analysis (LTEA) Assay for solute carrier (SLCO1B1) using HepaRG (AID 2283530). An outline of the steps:
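SLCO1B1 transcript read by qRT-PCR (Fluidigm arrays), normalized to three housekeeping genes, after 48 h chemical exposure of HepaRG cells; bidirectional concentration-response fitting versus 0.5% DMSO baseline. Eight-point half-log series, maximum 100 uM.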

Read-out in test [11]: sulfotransferase 2A1 (SULT2A1), SULT2A1 (gene 6822)
Description: LTEA_HepaRG_SULT2A1: Life Technologies and Expression Analysis (LTEA) Assay for sulfotransferase 2A1 (SULT2A1) using HepaRG (AID 2283531). The method, boiled down:
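HepaRG, 48 h chemical exposure, 8-pt half-log curve from 100 uM in 0.5% DMSO, duplicates. Readout: TaqMan qRT-PCR of SULT2A1 mRNA, housekeeping-normalized. Bidirectional fit vs DMSO baseline.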

Read-out in test [12]: Transforming Growth Factor (TGFA), TGFA (gene 7039)
In words: LTEA_HepaRG_TGFA: Life Technologies and Expression Analysis (LTEA) Assay for Transforming Growth Factor (TGFA) using HepaRG (AID 2283532). The method, boiled down: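 Differentiated HepaRG cells exposed 48 hours in serum-free induction medium, 0.5% DMSO vehicle, 8-point half-log series from 100 uM, in duplicate. TGFA mRNA by TaqMan qRT-PCR, normalised to ACTB, GAPDH, POLR2A; bidirectional fit versus DMSO.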

Read-out in test [13]: Transforming Growth Factor (TGFB1), TGFB1 (gene 7040)
Description: LTEA_HepaRG_TGFB1: Life Technologies and Expression Analysis (LTEA) Assay for Transforming Growth Factor (TGFB1) Transporter using HepaRG (AID 2283533). An outline of the steps: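 qRT-PCR readout of TGFB1 transcript in HepaRG lysates, normalized to three housekeeping genes; gain or loss of signal fitted relative to 0.5% DMSO vehicle. Exposure: 48 h, 8-point curve from 100 uM, duplicate wells.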

Read-out in test [14]: TIMP1, TIMP1 (gene 7076)
Description: LTEA_HepaRG_TIMP1: Life Technologies and Expression Analysis (LTEA) Assay for TIMP1 using HepaRG (AID 2283534).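 Further: TaqMan qRT-PCR signal normalized to ACTB GAPDH and POLR2A housekeeping genes.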 An outline of the steps:
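HepaRG, 48 h exposure, 8-pt half-log series from 100 uM in 0.5% DMSO, duplicates; TIMP1 transcript by Fluidigm qRT-PCR, housekeeping-normalized; bidirectional curve fit vs DMSO baseline.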

Read-out in test [15]: Tumor necrosis factor receptor 1 (TNFRSF1A), TNFRSF1A (gene 7132)
Description: LTEA_HepaRG_TNFRSF1A: Life Technologies and Expression Analysis (LTEA) Assay for Tumor necrosis factor receptor 1 (TNFRSF1A) using HepaRG (AID 2283535). An outline of the steps:
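HepaRG, 48 h plating then 48 h chemical exposure, serum-free induction media; 8-pt CRC from 100 uM, half-log, 0.5% DMSO vehicle, duplicates. Readout: TaqMan qRT-PCR (Fluidigm), housekeeping-gene normalized; bidirectional fit vs DMSO.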

Read-out in test [16]: Thyroid Hormone Responsive (THRSP), THRSP (gene 7069)
Description: LTEA_HepaRG_THRSP: Life Technologies and Expression Analysis (LTEA) Assay for Thyroid Hormone Responsive (THRSP) using HepaRG (AID 2283536). The method, boiled down: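 Differentiated HepaRG cells treated 48 h in serum-free induction medium with 8 half-log concentrations up to 100 uM (0.5% DMSO), duplicates. THRSP mRNA by TaqMan qRT-PCR normalised to ACTB, GAPDH, POLR2A; bidirectional fit versus DMSO.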

Read-out in test [17]: Cellular tumor antigen p53 (Homo sapiens) (UniProt P04637)
Description: LTEA_HepaRG_TP53: Life Technologies and Expression Analysis (LTEA) Assay for Tumor Protein P53 (TP53) using HepaRG (AID 2283537). The method, boiled down:
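Gain or loss of TP53 mRNA signal is scored relative to 0.5% DMSO after 48 h chemical treatment of HepaRG liver cells, tested in duplicate at eight half-log concentrations up to 100 uM.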

Read-out in test [18]: UDP glucuronosyltransferase (UGT1A1), UGT1A1 (gene 54658)
In words: LTEA_HepaRG_UGT1A1: Life Technologies and Expression Analysis (LTEA) Assay for UDP glucuronosyltransferase (UGT1A1) using HepaRG (AID 2283538). The method, boiled down: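 HepaRG cells, 0.5% DMSO vehicle, 48 h exposure in serum-free induction medium to 8-point half-log series topping at 100 uM, in duplicate. UGT1A1 mRNA by Fluidigm qRT-PCR, normalized to ACTB/GAPDH/POLR2A; bidirectional fit versus DMSO.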

Read-out in test [19]: Nuclear factor NF-kappa-B p105 subunit (Homo sapiens) (UniProt P19838)
Description: LTEA_HepaRG_NFKB1: Life Technologies and Expression Analysis (LTEA) Assay for Nuclear Factor Kappa B Subunit 1 (NFKB1) using HepaRG (AID 2283521).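 Further: TaqMan qRT-PCR transcript normalised to ACTB GAPDH and POLR2A housekeeping genes.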 The method, boiled down:
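Human HepaRG cells receive eight half-log concentrations, highest 100 uM, for 48 h. NFKB1 expression is then quantified by qRT-PCR and analysed for up- or down-regulation relative to 0.5% DMSO vehicle.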

Active and inactive are the calls of the source. How the source made its calls: active means hit-call score of the fitted dose curve at least 0.9, where 1 is the maximum; inactive means score below 0.9.

Sequence of Cellular tumor antigen p53 (Homo sapiens) (P04637 whole entry, looked up): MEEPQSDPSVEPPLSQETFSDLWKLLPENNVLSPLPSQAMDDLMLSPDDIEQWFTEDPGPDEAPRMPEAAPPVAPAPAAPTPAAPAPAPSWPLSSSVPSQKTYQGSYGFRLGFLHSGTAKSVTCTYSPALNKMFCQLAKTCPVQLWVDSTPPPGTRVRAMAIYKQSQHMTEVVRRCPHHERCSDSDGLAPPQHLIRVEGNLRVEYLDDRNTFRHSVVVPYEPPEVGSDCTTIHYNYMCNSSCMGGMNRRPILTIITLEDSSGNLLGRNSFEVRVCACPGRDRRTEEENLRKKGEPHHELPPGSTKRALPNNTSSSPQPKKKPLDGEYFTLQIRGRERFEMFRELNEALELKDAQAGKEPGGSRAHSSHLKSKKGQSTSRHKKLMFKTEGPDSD
Sequence of Signal transducer and activator of transcription 3 (Homo sapiens) (P40763 whole entry, looked up): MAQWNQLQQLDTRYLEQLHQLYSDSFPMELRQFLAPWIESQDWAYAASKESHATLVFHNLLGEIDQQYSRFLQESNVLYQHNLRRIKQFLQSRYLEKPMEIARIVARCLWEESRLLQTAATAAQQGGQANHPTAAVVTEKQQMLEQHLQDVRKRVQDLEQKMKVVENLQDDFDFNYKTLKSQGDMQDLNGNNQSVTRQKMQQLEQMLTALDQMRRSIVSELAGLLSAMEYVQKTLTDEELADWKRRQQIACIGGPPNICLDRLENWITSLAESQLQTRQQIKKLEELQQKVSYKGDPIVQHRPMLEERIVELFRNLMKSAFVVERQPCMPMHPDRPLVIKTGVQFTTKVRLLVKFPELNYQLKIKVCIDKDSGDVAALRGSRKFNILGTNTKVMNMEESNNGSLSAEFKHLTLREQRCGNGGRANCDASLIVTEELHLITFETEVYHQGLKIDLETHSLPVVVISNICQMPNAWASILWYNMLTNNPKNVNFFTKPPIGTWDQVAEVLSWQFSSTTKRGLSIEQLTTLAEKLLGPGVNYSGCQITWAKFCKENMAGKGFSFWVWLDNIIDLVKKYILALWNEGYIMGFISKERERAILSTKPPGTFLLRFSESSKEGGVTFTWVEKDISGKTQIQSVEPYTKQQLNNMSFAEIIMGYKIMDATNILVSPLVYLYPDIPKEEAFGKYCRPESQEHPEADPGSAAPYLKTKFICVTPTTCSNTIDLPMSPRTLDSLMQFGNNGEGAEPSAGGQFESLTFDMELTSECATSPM
Sequence of Nuclear factor erythroid 2-related factor 2 (Homo sapiens) (Q16236 whole entry, looked up): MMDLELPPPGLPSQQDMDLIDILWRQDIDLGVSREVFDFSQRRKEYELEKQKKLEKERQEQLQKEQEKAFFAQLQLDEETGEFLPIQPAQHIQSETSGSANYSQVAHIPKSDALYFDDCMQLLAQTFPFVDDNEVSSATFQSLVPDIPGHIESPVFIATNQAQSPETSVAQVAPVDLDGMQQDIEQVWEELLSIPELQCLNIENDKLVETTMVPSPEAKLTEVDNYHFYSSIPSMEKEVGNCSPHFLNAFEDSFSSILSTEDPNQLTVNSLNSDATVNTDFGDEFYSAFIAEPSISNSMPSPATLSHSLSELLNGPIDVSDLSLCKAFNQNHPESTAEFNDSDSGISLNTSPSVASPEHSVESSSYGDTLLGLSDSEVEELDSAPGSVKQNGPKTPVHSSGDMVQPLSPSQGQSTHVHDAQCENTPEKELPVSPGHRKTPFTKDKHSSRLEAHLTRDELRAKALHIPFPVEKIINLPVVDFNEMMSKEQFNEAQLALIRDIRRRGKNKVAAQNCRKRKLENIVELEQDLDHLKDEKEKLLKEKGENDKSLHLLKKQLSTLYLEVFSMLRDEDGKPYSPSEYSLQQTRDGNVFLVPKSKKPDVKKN
Sequence of Nuclear factor NF-kappa-B p105 subunit (Homo sapiens) (P19838 whole entry, looked up): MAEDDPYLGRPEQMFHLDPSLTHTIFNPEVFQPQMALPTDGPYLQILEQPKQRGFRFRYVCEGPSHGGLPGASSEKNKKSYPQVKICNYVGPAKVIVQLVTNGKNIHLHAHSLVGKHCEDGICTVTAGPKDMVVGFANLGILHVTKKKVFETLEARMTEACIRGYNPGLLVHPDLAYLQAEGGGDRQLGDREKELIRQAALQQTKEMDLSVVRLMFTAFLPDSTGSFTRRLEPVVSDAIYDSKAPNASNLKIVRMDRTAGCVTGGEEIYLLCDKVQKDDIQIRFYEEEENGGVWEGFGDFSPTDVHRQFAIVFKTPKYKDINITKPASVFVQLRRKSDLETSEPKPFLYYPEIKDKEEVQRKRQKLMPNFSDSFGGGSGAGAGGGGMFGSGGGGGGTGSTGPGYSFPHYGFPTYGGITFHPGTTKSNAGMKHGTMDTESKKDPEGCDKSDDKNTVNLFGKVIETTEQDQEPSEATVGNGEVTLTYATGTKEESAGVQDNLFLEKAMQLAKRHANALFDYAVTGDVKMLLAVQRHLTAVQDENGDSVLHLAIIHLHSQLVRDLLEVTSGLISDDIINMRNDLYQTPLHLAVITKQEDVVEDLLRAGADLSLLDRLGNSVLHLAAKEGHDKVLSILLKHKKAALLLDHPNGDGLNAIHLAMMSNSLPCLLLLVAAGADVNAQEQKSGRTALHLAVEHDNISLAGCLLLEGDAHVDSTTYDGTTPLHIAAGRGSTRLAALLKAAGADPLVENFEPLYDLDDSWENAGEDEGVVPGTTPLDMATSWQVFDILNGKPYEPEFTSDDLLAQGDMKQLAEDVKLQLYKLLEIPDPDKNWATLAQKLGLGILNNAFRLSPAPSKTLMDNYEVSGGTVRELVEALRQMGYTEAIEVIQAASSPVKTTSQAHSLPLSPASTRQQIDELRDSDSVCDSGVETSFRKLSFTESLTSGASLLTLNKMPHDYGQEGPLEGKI

`CCCCCCCCCCCCCCCC`: the call in test [1], in test [2], in [3], in test [4], in test [5] and in test [6] was inactive. Moreover, the molecule was called inactive in test [7], in [8], in test [9], in [10], in test [11] and in test [12]. In addition, the call in test [13], in test [14], in test [15], in test [16], in test [17] and in test [18] was inactive.

As usually defined, the AC50 is the concentration at which the activity in the assay is half-maximal. In the case of `CN1CCN(Cc2cc(-c3ccc4[nH]c(=O)oc4c3)co2)[C@@H](c2ccc(F)cc2)C1`, the results for the AC50 in test [1], in test [4] and in test [13] were 82.7 µM (active), 50 µM (active) and 62 µM (active), respectively. Besides, the outcome in [19], in test [3], in [6], in [7], in test [10] and in [11] was inactive. The call in test [12], in test [14], in test [15] and in test [17] was inactive.

As for `CCCCCCCCCCCCCCCCCC(=O)O`, the molecule was classed as inactive in test [1], in test [19], in [3], in test [4], in test [6] and in test [7]. Besides, the molecule was classed as inactive in test [10], in [11], in test [12], in test [13], in [14] and in test [15]. In addition, the molecule was called inactive in test [17].

In the case of `Cc1c(C(=O)O)c(O)cc2c1C(=O)c1c(O)c([C@@H]3O[C@H](CO)[C@@H](O)[C@H](O)[C@H]3O)c(O)c(O)c1C2=O`, the outcome in test [1], in test [3], in test [4], in [6], in [7] and in test [8] was inactive. In addition, the outcome in test [10], in test [11], in test [12], in [13], in test [14] and in [15] was inactive. Also, in test [17], the molecule was called inactive.

Regarding `O=c1c(O)c(-c2ccc(O)c(O)c2)oc2cc(O)cc(O)c12`, the molecule was classed as inactive in test [1], in [19], in [3], in test [4], in test [6] and in test [7]. Further, the molecule was called inactive in [8], in test [9], in [11], in test [12], in test [13] and in test [14]. Moreover, the molecule was classed as inactive in [15] and in [17]. Besides, in test [10], the AC50 was 86.8 µM (active).

In the case of `O=C(O)Cc1ccccc1Nc1c(Cl)cccc1Cl`, the result in [1], in [3], in [4], in test [6], in [7] and in test [8] was inactive. In addition, the result in test [9], in test [10], in [11], in test [12], in test [13] and in test [14] was inactive. For the same molecule, the call in [15], in [16] and in test [17] was inactive. The AC50 in test [18] is 6.2 µM (active).

In the case of `NCC1(Cc2noc(=O)[nH]2)CCCCC1`, the molecule was called inactive in [1], in test [19], in [3], in test [4], in test [5] and in [6]. Further, the molecule was classed as inactive in test [7], in [8], in test [10], in test [11], in test [12] and in test [13]. For the same molecule, the result in [14], in test [15], in test [17] and in test [18] was inactive.

The record behind these values is PubChem BioAssay (EPA / NIEHS).
